Experimental findings from the supplement of paper PMC6555819 are described below.

Common to all, as to assay: PBM binding z-score (relative to random genomic background probes); higher = stronger binding; sequences stand for … in GC…GCGATTGACAGCGTAGAATGAAGG
Test [1] deals with RARb homodimer (NR concentration 270 nM). The method in brief: (§1)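 Binding buffer was PBS pH 7.4 with 2% milk, 0.02% Triton X-100, 1 mM DTT, 0.2 mg/mL BSA and 0.4 mg/ml salmon testes DNA. In it, ligand-free nuclear receptor dimers were incubated 1 h on custom Agilent 4×180K protein-binding microarrays carrying double-stranded probes. Antibodies against each partner (one per run) detected binding, and z-scores were calculated against random background probes after regression normalization of scanned fluorescence.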

The subject of test [2] is RARg:RXRa (NR concentration 270 nM, RXRa partner concentration 90 nM). An outline of the steps: as §1
For test [3], the system named is RARg homodimer (NR concentration 270 nM). The method in brief: as §1
Test [4] relates to RXRa DBDmut IVT, anti-RXR (DBD mutation: RXRa K156A/R161A, NR concentration 90 nM). The method in brief:
as §1

Test [5] relates to RXRa homodimer (NR concentration 180 nM). The method in brief:
as §1

Test [6] concerns THRa:RXRa (NR concentration 90 nM, RXRa partner concentration 90 nM). The method in brief: as §1
Test [7] relates to THRa homodimer (NR concentration 90 nM). The method in brief:
as §1

For test [8], the system named is VDR homodimer (NR concentration 270 nM). An outline of the steps:
as §1

Test [9] relates to VDR:RXRa (NR concentration 270 nM, RXRa partner concentration 90 nM). An outline of the steps: as §1

Consider TCTGCTAGGTCAGTTGGTCAACTAACGAGCTGCC, for which the PBM binding z-score in test [1] is 2.71; in [2], 2.82; in [3] it was 3.64; in [4], 0.186; in test [5] it was 1.03; in test [6] it was 1.43. Also, the PBM binding z-score was -0.321 in [7] and -0.774 in test [8].

On to AGAATGAGGATAAGATCAGGGAAACAGAATACAT, for which the PBM binding z-score in test [1] is -0.0231; in [2] it was 0.224; in [3], 0.322; in test [4], -0.458; in test [5], 0.578; in test [6] it was 1.42. Besides, the PBM binding z-score in test [7] is 0.69; in [9] it was -0.0497; in test [8], -0.103.

With CGTCACAGTTCAAGGTAACGTAACAGAAAGCAGC, the PBM binding z-score is 1.63 in [1]; 2.45 in [2]; 2.53 in test [3]; 2.69 in test [4]; 2.14 in test [5]; 2.24 in test [6]. Further, the PBM binding z-score in test [7] came to 1.24; in [9] it was 1.61; in test [8] it was 1.53.

AGTCAAAGTTCAGGACGAGGTGACGTAAAGCACG: the PBM binding z-score in test [1] is 3.64; in test [2] it was 5.69; in [3], 5.15; in test [4], 3.18; in test [5], 3.53; in test [6], 3.93. For the same sequence, the PBM binding z-score was determined as 1.83 in test [7], 3.27 in test [9] and 2.66 in test [8].

Take AGAACGAGGGCACGCTGAGTTAATAGCAGAGTAG: the PBM binding z-score in test [1] stood at 0.988; in test [2] it was 2.08; in test [3] it was 2.41; in test [4] it was 1.8; in test [5], 1.44; in test [6], 2.05. The PBM binding z-score in test [7] was found to be 0.0156; in test [9] it was 1.69; in test [8], 1.08.

Take TCATATAGGTAAATGCTCGGTGAAAGTCCGATCT: the PBM binding z-score in test [1] amounted to 0.197; in [2] it was 0.387; in test [3], 0.081; in test [4], 1.45; in test [5], 0.76; in test [6], 0.193. For the same sequence, the figures for the PBM binding z-score in test [7], in [9] and in test [8] were 0.208, 1.01 and 0.375, respectively.

For the sequence CGTAAAAGTTCAAGGTAACGTAACAGAAAGCAGC, the PBM binding z-score in test [1] was 3.55; in test [2], 4.73; in [3], 5.27; in [4] it was 4.27; in test [5] it was 3.81; in test [6], 2.92. Moreover, the results for the PBM binding z-score in [7] and in test [8] were 1.17 and 2.67, respectively.

Turning to TCGTGTAGATCAAGCAGGTTAAGAAAGCCTGAGT, the PBM binding z-score in [1] was -0.0651; in test [2] it was -0.125; in test [3] it was -0.344; in test [4], 0.445; in test [5], 0.247; in [6], 0.168. The results for the PBM binding z-score in test [7], in test [9] and in test [8] were -0.744, 0.56 and -0.0255, respectively.

For the sequence ACTATTAGTTGAATTAGGGCAACCGATACGACGC, the PBM binding z-score in [1] came to 0.778; in test [2], 0.551; in test [3], 0.997; in test [4], 0.675; in test [5], 0.283; in test [6], 1.54. For the same sequence, the values for the PBM binding z-score in [7], in [9] and in test [8] were 0.513, 0.274 and 0.497, respectively.

ACAGACAGGTGAGTGATGGTAACTCAGCTGGACG: the PBM binding z-score in test [1] was -0.167; in test [2], 0.351; in test [3], 0.407; in test [4] it was -0.204; in test [5], 0.27; in test [6], -0.225. Further, the values for the PBM binding z-score in [7], in test [9] and in [8] were -0.414, -0.122 and -0.122, respectively.

Consider CCTACTGGGCCAGAGGTCATTGATTCCAATGCTC, for which the PBM binding z-score is 4.02 in test [1]; 4.51 in test [2]; 3.89 in test [3]; 1.52 in test [4]; 4.88 in test [5]; 3.22 in [6]. Further, the values for the PBM binding z-score in test [7], in test [9] and in test [8] were 1.09, 4.47 and 3.61, respectively.

Regarding TCTTGTAGATCAATAGGAGGTTAAGAAAGATCGA, the PBM binding z-score in test [1] stood at 0.457; in [2] it was 0.595; in test [3] it was 0.446; in test [4] it was 1.01; in test [5] it was 0.992; in test [6] it was 0.723. For the same sequence, the PBM binding z-score is -0.311 in test [7], 0.721 in test [9] and -0.266 in test [8].

In the case of GATACAGGGTCTAGGCCAGAGTACGCGTATTGAT, the PBM binding z-score in test [1] is -0.143; in test [2], 0.0579; in [3] it was 0.175; in test [4], -0.382; in test [5] it was -0.304; in [6], -0.508. Further, the PBM binding z-score in test [7] is -0.824; in [9], -0.508; in [8], 0.154.

TATACAGGGTCGAAGGCCAGAGTACGAATGTCGA: the PBM binding z-score is 1.26 in [1]; 1.87 in test [2]; 1.72 in [3]; 0.491 in test [4]; 2.32 in [5]; 1.16 in test [6]. Moreover, the PBM binding z-score in test [7] was -0.382; in test [9], 1.56; in [8], 1.23.

In the case of CAAACTAGGTCATAGGTCAAAGTCGAGCCAACCA, the PBM binding z-score worked out at 4.27 in test [1]; 6.56 in test [2]; 5.38 in test [3]; 2.31 in [4]; 7.49 in test [5]; 4.11 in test [6]. The PBM binding z-score in [7] was determined as 1.44; in test [8], 1.92.

In the case of TTGCCTAGGTCATGCGGGCCAGTATAGTGTCGGC, the PBM binding z-score was determined as 2.96 in test [1]; 3.93 in [2]; 4.33 in test [3]; 0.791 in [4]; 2.76 in [5]; 3.08 in test [6]. Also, the PBM binding z-score in test [7] is 0.807; in [8], 0.421.
